Source: PubChem BioAssay (NCI)
About 79,000 compounds went through this panel and 15% of them were active in at least one assay; those are over-represented in the sample as a whole. No stated cut-off is given here; in the data, active means growth inhibition above about 70%; inactive means the rest.

Legend:
[1] = NCI Yeast Anticancer Drug Screen. Data for the rad50 strain (AID 155);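 further: 0% = growth of vehicle-only cultures of the same strain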; details: S. cerevisiae rad50 strain growth inhibition; at 50.0 µM; hits give high values
Procedure, shortened: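 Genetically altered yeast (DNA repair pathway); compound treatment; growth inhibition vs vehicle ctrl.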

[2] = NCI Yeast Anticancer Drug Screen. Data for the mec2-1 strain (AID 157); details: S. cerevisiae mec2-1 strain, at 50.0 µM, hits give high values
Procedure, shortened: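 Test agents were screened against the mec2-1 yeast strain, with defined DNA repair or cell cycle alteration. Growth was scored as inhibition against vehicle-only controls.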

[3] = NCI Yeast Anticancer Drug Screen. Data for the sgs1 mgt1 strain (AID 161);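 further: 0% = growth of cultures given vehicle only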; details: S. cerevisiae sgs1 mgt1 strain, at 50.0 µM, hits give high values
Procedure, shortened: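 Inhibition of yeast growth, normalised to vehicle-treated controls, is reported for a strain bearing genetic alterations in DNA damage repair.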

[4] = NCI Yeast Anticancer Drug Screen. Data for the cln2 rad14 strain (AID 165);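 further: 0% = growth equal to vehicle treated cultures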; details: S. cerevisiae cln2 rad14 strain, at 50.0 µM, hits give high values
Procedure, shortened: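 Growth of compound-exposed yeast (cln2 rad14 genotype) measured and expressed as inhibition relative to vehicle.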

[5] = NCI Yeast Anticancer Drug Screen. Data for the bub3 strain (AID 167); details: S. cerevisiae bub3 mutant strain, at 50.0 µM, hits give high values
Procedure, shortened: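 Yeast carrying a defined mutation is treated with each compound, and growth is compared with that of vehicle-exposed cells to give inhibition.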

[6] = NCI Yeast Anticancer Drug Screen. Data for the mlh1 rad18 strain (AID 175); details: S. cerevisiae mlh1 rad18 strain growth inhibition; at 50.0 µM; hits give high values
Procedure, shortened: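 In this whole-cell yeast screen, a strain with altered DNA damage repair is challenged with compound, and its growth is measured against matched vehicle-treated controls.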

Measured: growth inhibition

CCCC(N)S(=O)(=O)O (stereo not given)
inactive: [1] -25.6% | [2] -10.6% | [3] -23.9% | [4] -14.1% | [5] 6.1% | [6] -11.2%

O=[N+]([O-])c1ccc(Cn2on2-c2ccccc2)cc1
inactive: [1] 8.55% | [2] 21.1% | [3] 9.1% | [4] -16.7% | [5] 24.4% | [6] -23.9%

CN(C)Cc1cc(N=Nc2ccccc2)ccc1O
inactive: [1] -23.4% | [2] -12.2% | [3] -12.4% | [4] 9.4% | [5] 4.9% | [6] -19.4%

CN(C)/C(N)=N\C(N)=Nc1cc2ccccc2c2ccccc12
inactive: [1] 1.3% | [2] -9.55% | [3] -0.2% | [4] -23.2% | [5] 2.25% | [6] -0.55%

CCOc1ccc(NC(=O)c2c(N/N=C/c3ccc(OC)cc3)nc(=O)[nH]c2C)cc1
inactive: [1] -14.2% | [2] -31.5% | [3] -21.6% | [4] -8.7% | [5] -15.6% | [6] -28.7%

O=C(NC/C=C/Br)NC1CCNc2ccccc21 (stereo not given)
inactive: [1] -14.2% | [2] -27.4% | [3] 22.1% | [4] 28.6% | [5] 20.2% | [6] 23%

C=C/C=C1\CCOC1=O
inactive: [1] 1.15% | [2] -5.9% | [3] 2.85% | [4] -3.05% | [5] 3.1% | [6] -10.6%

Nc1ccc2c(c1)C1C(C3C2C2(Cl)C(Cl)=C(Cl)C3(Cl)C2(Cl)Cl)C2(Cl)C(Cl)=C(Cl)C1(Cl)C2(Cl)Cl (stereo not given)
inactive: [1] 33.6% | [2] 24.9% | [3] 21.9% | [4] 24.1% | [5] 50.1% | [6] 39.5%

Cn1ncc(=O)[nH]c1=O
inactive: [1] -15.2% | [2] -5.2% | [3] -23.4% | [4] 10.1% | [5] -9.85% | [6] -10.3%

CC(=O)Nc1cccc(NC(C)=O)c1
inactive: [1] 0.4% | [2] 4.55% | [3] 5.1% | [4] -17.9% | [5] -1.05% | [6] 11.2%

CC(S)c1ccccc1 (stereo not given)
inactive: [1] 6.4% | [2] -0.55% | [3] 13.2% | [4] 11.9% | [5] 25.7% | [6] 14.4%

CN(C)c1ccc(C(=O)c2ccc([N+](=O)[O-])cc2)cc1
inactive: [1] -1.6% | [2] -10% | [3] 0.5% | [4] 6.3% | [5] -4.95% | [6] -8.25%

O=C(O)CCC(C(=O)O)N(Cc1ccccc1)Cc1ccccc1 (stereo not given)
inactive: [1] 11.4% | [2] -0.4% | [3] -1.45% | [4] 1% | [5] 7.75% | [6] 5.9%

COc1ccc(S(=O)(=O)N2OC2c2ccccc2)cc1 (stereo not given)
inactive: [1] -22.2% | [2] 2.65% | [3] 14.7% | [4] 10% | [5] 1.65% | [6] -6%

COc1ccc2c3c(c4ccccc4c2c1)C(=O)OC3=O
inactive: [1] 27.8% | [2] 11.2% | [3] 16.7% | [4] 18.6% | [5] 21.8% | [6] 19.2%

c1ccc2[nH]c(CN3CCCCC3)cc2c1
inactive: [1] 7.15% | [2] -10.1% | [3] -8.95% | [4] -18.8% | [5] -13.2% | [6] 11.8%

CCCCCOc1ccc(C2=C(c3ccccc3)C(=O)C(c3ccccc3)=C2c2ccccc2)cc1
inactive: [1] 40.4% | [2] 12.3% | [3] 33.5% | [4] 26.9% | [5] -3.15% | [6] 23.4%

CC12CCC(/C(=N/O)C1=O)C2(C)C (stereo not given)
inactive: [1] 2.15% | [2] -2.15% | [3] 1.1% | [4] -74.5% | [5] -1.8% | [6] 4.25%

CN(C)c1ccc(-c2cccc[n+]2C)cc1
inactive: [1] -12.8% | [2] 12.2% | [3] 3.05% | [4] 3.25% | [5] 0.1% | [6] 25.7%

O=C1OCCC2(CCN(Cc3ccccc3)CC2)O1
inactive: [1] 11.2% | [2] 9.35% | [3] 25.4% | [4] -0.3% | [5] -1.45% | [6] 24.3%
